Results filed as inconclusive are left out. Calls of active or inactive are those of the source. The call rests on the fitted dose curve; in most records, active means well fitted curve in the direction sought with a large enough effect; inconclusive means small, poorly fitted or top-dose-only effect, or another doubt; inactive means no such curve, though single readings can be large; an effect the other way counts as inactive or inconclusive.
Tests used:
CRL-7250 = normal cell line; test: Cytotoxic Profiling of Annotated Libraries Using Quantitative High-Throughput Screening (AID 1296008); details: Five cell lines viability, CellTiter-Glo ATP luminescence, 48-72 h; max response: hits give low values; further: nearly all actives have a fitted effect of over 60% in size; on max response: on the % scale 0 is the no-effect control and ±100 the full control effect
Procedure, shortened: (§1)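 Cells exposed to compounds for 48 or 72 hr at 37 degrees Celsius. Viability read as ATP-coupled luminescence with CellTiter-Glo after 10 min at room temperature.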

HEK293 = test: as above; details: Five cell lines viability, CellTiter-Glo ATP luminescence, 48-72 h; max response: hits give low values
Procedure, shortened: as §1

HaCat = test: as above; details: Five cell lines viability, CellTiter-Glo ATP luminescence, 48-72 h; max response: hits give low values
Procedure, shortened: as §1

KB-3-1 = test: as above; details: Five cell lines viability, CellTiter-Glo ATP luminescence, 48-72 h; max response: hits give low values
Procedure, shortened: as §1

NIH3T3 [1] = test: as above; details: Five cell lines viability, CellTiter-Glo ATP luminescence, 48-72 h; max response: hits give low values
Procedure, shortened: as §1

HEK293T = test: qHTS assay to identify novel small-molecules to repurpose for Merkel cell carcinoma treatment (AID 1296009); details: MCC and control cell lines, CellTiter-Glo viability, 72 h; series mostly up to 44.8 µM; further: nearly all actives have a fitted effect of over 60% in size
Procedure, shortened: (§2)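 Cells were incubated with compound for 72 hr at 37 degree celsius before CellTiter-Glo addition. Luminescence was normalized with no-cell wells as full cytotoxicity and DMSO as baseline.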

C33A = test: Primary qHTS to identify gynecologic anti-cancer compounds using libraries of approved drugs and bioactive compounds (AID 1345084); details: Gynecologic cancer cell panel viability, ATPlite luminescence, 48 h; series mostly up to 57.5 µM; further: on the % scale 0 is the no-effect control and ±100 the full control effect; nearly all actives have a fitted effect of over 55% in size
Procedure, shortened: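 Five-concentration response, 48 h; readout is ATP-driven luciferase luminescence.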

NIH3T3 [2] = test: qHTS assay to identify novel small-molecules to repurpose for Merkel cell carcinoma treatment (AID 1296009); details: MCC and control cell lines, CellTiter-Glo viability, 72 h; at 44.8 µM (top of the series) unless noted; further: nearly all actives have a fitted effect of over 60% in size
Procedure, shortened: as §2

COc1cc(C(=O)OC[C@H]2O[C@H](O[C@@]3(CO)O[C@@H](CO)[C@H](O)[C@H]3O)[C@H](O)[C@@H](O)[C@@H]2O)ccc1O
inactive: max response (CRL-7250) -10.5% | outcome (HEK293) | max response (HaCat) 2.76% | max response (KB-3-1) 4.87% | max response (NIH3T3 [1]) 0.778% | Potency (HEK293T) | Potency (C33A)

C=C1CC[C@@H]2[C@](C)(CC[C@H](O)[C@@]2(C)CCC=C(C)C)[C@@H]1Cc1c[nH]c2ccccc12
inactive: max response (CRL-7250) -8.3% | outcome (HEK293) | max response (HaCat) -2.84% | max response (KB-3-1) 1.09% | outcome (NIH3T3 [1]) | Potency (HEK293T) | outcome (NIH3T3 [2]) inactive [at 17.4 µM] | Potency (C33A)

CC1=CC(=O)OC(C)(CC(C)(O)C(=O)O)C1 (centres undefined)
inactive: max response (CRL-7250) -4.45% | outcome (HEK293) | max response (HaCat) -5.61% | max response (KB-3-1) 6.61% | max response (NIH3T3 [1]) 0.862% | Potency (HEK293T) | Potency (C33A)

O=C(O)c1n[nH]c2c1C[C@H]1C[C@@H]21
inactive: max response (CRL-7250) -0.338% | outcome (HEK293) | max response (HaCat) 2.24% | max response (KB-3-1) 3.14% | max response (NIH3T3 [1]) -3.9% | Potency (HEK293T) | Potency (C33A)

CO[C@@H]1CC[C@H](OC[C@]2(COC(=O)c3ccc(C)[nH]3)[C@H](OC(C)=O)CC[C@@]3(C)[C@@H]4CC=C(C)[C@@H](C5=C(O)C(=O)OC5O)[C@]4(C)CC[C@@H]32)O[C@H]1C (some centres undefined)
inactive: outcome (CRL-7250) | outcome (HEK293) | max response (HaCat) -0.118% | outcome (KB-3-1) | max response (NIH3T3 [1]) -6.06% | Potency (HEK293T) | Potency (C33A)

COC1=Cc2c(nc3n(c2=O)C(C)C(=O)NC3(O)C(C)C)OC=C1 (centres undefined)
inactive: outcome (CRL-7250) | outcome (HEK293) | max response (HaCat) 4.53% | max response (KB-3-1) 6.94% | max response (NIH3T3 [1]) 2.45% | Potency (HEK293T) | Potency (C33A)

C=CC1(C)CC(OC(=O)C(=C)C(O)COC(C)=O)C(C(=C)C(=O)OC)C(O)C1C(=C)CO (centres undefined)
inactive: outcome (CRL-7250) | outcome (HEK293) | max response (HaCat) -1.47% | max response (KB-3-1) 1.8% | max response (NIH3T3 [1]) 0.638% | Potency (HEK293T) | Potency (C33A)

CC1(C)CCC(C)(C)c2cc3c(cc21)Sc1ccccc1N=C3c1ccc(C(=O)O)cc1
inactive: outcome (CRL-7250) | outcome (HEK293) | max response (HaCat) -6.28% | max response (KB-3-1) -15.5% | max response (NIH3T3 [1]) 3.93% | Potency (HEK293T) | Potency (C33A)

Nc1nonc1C(=Nc1ccc(F)c(Cl)c1)NO
inactive: max response (CRL-7250) -22.8% | outcome (HEK293) | max response (HaCat) -3.71% | outcome (KB-3-1) | outcome (NIH3T3 [1]) | Potency (HEK293T) | Potency (C33A)

COC12CC3C(C(C)C1=CC(=O)O2)C(O)C(OC(C)=O)C1C(C)(C)C(OC(C)=O)CCC31C (centres undefined)
inactive: max response (CRL-7250) 0.349% | outcome (HEK293) | max response (HaCat) -18.1% | outcome (KB-3-1) | outcome (NIH3T3 [1]) | Potency (HEK293T) | outcome (NIH3T3 [2]) inactive [at 17.4 µM] | Potency (C33A)

O=C(/C=C/c1ccc(O)c(O)c1)OCc1ccccc1O[C@@H]1O[C@H](CO)[C@@H](O)[C@H](O)[C@H]1O
inactive: max response (CRL-7250) -1.33% | outcome (HEK293) | max response (HaCat) 1.88% | max response (KB-3-1) 0.279% | max response (NIH3T3 [1]) -4.16% | Potency (HEK293T) | Potency (C33A)

CN1C(=O)c2ccccc2NC(=O)[C@]12O[C@@H]2c1cccc(O)c1
inactive: max response (CRL-7250) -2% | outcome (HEK293) | max response (HaCat) -7.54% | max response (KB-3-1) 4.06% | max response (NIH3T3 [1]) -15.7% | Potency (HEK293T) | Potency (C33A)

COCCN(C)Cc1ccc2nc3sc(C(=O)N(C)C4CCCCC4)cn3c2c1
inactive: outcome (CRL-7250) | outcome (HEK293) | max response (HaCat) -3.7% | outcome (KB-3-1) | max response (NIH3T3 [1]) -0.706% | Potency (HEK293T) | Potency (C33A)

CC(c1c[nH]c2ccccc12)C(O)C(=O)O (centres undefined)
inactive: max response (CRL-7250) -1.71% | outcome (HEK293) | max response (HaCat) -10.2% | outcome (KB-3-1) | max response (NIH3T3 [1]) 3.62% | Potency (HEK293T) | Potency (C33A)

COc1c(C(CC(C)C)OC(C)=O)ccc(Oc2c(O)cc(C)cc2/C=C/C(C)=O)c1C(=O)O (centres undefined)
inactive: max response (CRL-7250) -10.2% | outcome (HEK293) | max response (HaCat) -7.86% | max response (KB-3-1) 3.96% | max response (NIH3T3 [1]) -18.3% | Potency (HEK293T) | Potency (C33A)

O=C(/C=C/c1ccc(O)cc1)O[C@H]1[C@@H]2C=CO[C@@H](O[C@@H]3O[C@H](CO)[C@@H](O)[C@H](O)[C@H]3O)[C@@H]2[C@@]2(CO)O[C@@H]12
inactive: max response (CRL-7250) -3.08% | outcome (HEK293) | max response (HaCat) 1.73% | outcome (KB-3-1) | max response (NIH3T3 [1]) 0.736% | Potency (HEK293T) | Potency (C33A)
